± gives the standard deviation of the averaged measurements. Whole data set: some 25,000 sequences, median “ln(normalized median fluorescence intensity)” near 7.9, cut for the highest 2% near 11. The list comes from a sample in which the highest values are over-represented; it also holds similar and randomly drawn sequences.
What follows are sequences tested on PfAP2-I AP2 domain 3 (GST-tagged) (assay: gcPBM binding intensity (ln(normalized median fluorescence intensity)); higher = stronger DNA binding).
Method in brief: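 Binding intensity is defined as the maximum Masliner-normalised natural-log median intensity across replicate spots for either probe orientation. It was measured on an Agilent 4 × 180k array of primer-extended double-stranded 36-bp intergenic genomic probes and negative controls, to which GST-tagged P. falciparum DNA-binding domains made in E. coli were applied for 1 h in 1× PBS with 1% milk, 0.2 mg/ml BSA, 0.5% salmon testes DNA and 0.03% Triton X-100. Detection was by Alexa488 anti-GST antibody and scanning at 488 nm.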

Row | Sequence | gcPBM binding intensity (ln)
1 | ATACGTGGGCAAAAAGTGCATATAATCAAAAAAAAA [GTGCAC_site9961] | 10.4 ± 0.11
2 | TGAGCACAAATACAGGTGCATATAAAATATATGACG | 10.3 ± 0.3
3 | TAAATGAAAATATGTACACACTTGAAAACTTTTATG [CACACA_site7388] | 7.84 ± 0.45
4 | TAATATATATAACAAGTGCAAAAAAATATAGATATT [GTGCAC_site9625] | 9.38 ± 0.33
5 | TATTTTAAAACAAAAATATAATTTCATAAAAATATA [CACACA_negctrl_site394] | 7.2 ± 0.47
6 | AAAAATATAATATATGCACACATACATACATATATA [CACACA_site7915] | 9.06 ± 0.057
7 | ATATATATTTCTTAAAGTACATAATAATAAAAATAT [XGTACX_site8981] | 7.79 ± 0.44
8 | ATAATTACATAGATTGGTACACATTTTTGATTGTAT [XGTACX_site3802] | 7.71 ± 0.44
9 | ATTATTTGATTAAAGGTGCAAGGATAATAATAAAAC | 9.47 ± 0.17
10 | TTTTAAATACTTTATTGTACATTATATATATATATA [XGTACX_site7021] | 8.88 ± 0.042
11 | TGTGAAAATTATGGGGCATGCAATACTTTAAAAATA [TGCATGCA_site653] | 7.98 ± 0.72
12 | GGTATTTATGGACGCGTGCACACACATATGAACAAA | 9.9 ± 0.14
13 | TTTTAAACAAAAATTTGTACACAATAATTAAATATA [XGTACX_site6755] | 7.79 ± 0.32
14 | ATAAAAATGGATGAATATAAAAAAAAAAAAATATAT [CACACA_negctrl_site182] | 7.74 ± 0.59
15 | TAAATCACAAAATTATGTACTAAGAAGGAGCAACAT [XGTACX_site6742] | 8.05 ± 0.45
16 | ATTGATTATTTTCTAGTGCATAAAATAATTTTTTTT | 10.5 ± 0.51
17 | TATTTTTATTTATAACGTACGAAAAATGTATATAAT [XGTACX_site703] | 7.96 ± 0.35
18 | AAAAAAAAAAAAATGGTGCAACTTTGTTAAAGGAAA [GTGCAC_site9950] | 9.56 ± 0.12
19 | ATGTCAAATTTTTGTGCACACATATATAGTTATTAT [CACACA_site2242] | 10.78 ± 0.028
20 | AGAATAATAAAATGGGTGCAATAGTTTTTTTTTTTT [GTGCAC_site9823] | 11.2 ± 0.44
21 | GATTATTTCTAAAAAGTGCATATTTAAAAATCTCCT | 9.815 ± 0.035
22 | AAAAAAAAAAAAAATTGTACATTAAATTAAAAGAAA [XGTACX_site8708] | 7.88 ± 0.28
23 | ATATATAACGTGCACACACACATTTACGTATGAATA [CACACA_site6948] | 10.975 ± 0.007
24 | TATATATATAAATACACACACACCGTCCGTGTTAAA [CACACA_site5623] | 8.54 ± 0.53

Row | Sequence | gcPBM binding intensity (ln)
25 | TATATATATATATGTGCACACATAAAGATATTATTT [CACACA_site3734] | 10.18 ± 0.021
26 | TTTTAAAGAAAATATTTTATCATTATTTTTTGTACT [CACACA_negctrl_site1648] | 7.41 ± 0.57
27 | AATATTGTATATAATAAACACACAATATTAAAAATA [CACACA_site8262] | 7.57 ± 0.39
28 | ATGGATTATACGTGCACACATATATACAAATAAATA [CACACA_site640] | 11.19 ± 0.035
29 | TTCTTGTTCCTGAAAGTGCATATAACAAAAATAACA [GTGCAC_site9635] | 9.99 ± 0.3
30 | TAAGTTATATGTATATGTACTTATATATATATATAT [XGTACX_site5402] | 9.16 ± 0.76
31 | AGTTGCATACATTGAAGTACAGAACATTTATATATA [XGTACX_site240] | 7.86 ± 0.44
32 | TATATTATATATATACTGCACTGTTTTACAAAATTA | 10.8 ± 0.57
33 | AGAAAAATAAACAAATGTACAAATTATTACTATATA [XGTACX_site1087] | 7.63 ± 0.34
34 | TTTGTATTAAAAAAAAAAAAAAAAAAAATGAATAAA [TGCATGCA_negctrl_site292] | 7.34 ± 0.41
35 | ATTTTTAATTTTTTCACACATATATTTAAAATAAAA [CACACA_site4799] | 7.94 ± 0.49
36 | AATTAATGGTTAAAGGTGCACAATACATATATTACA [GTGCAC_site9943] | 11.32 ± 0.035
37 | TATGTTTTTGAATGAGTGCATTAAAATAAAACATTT | 11.3 ± 0.61
38 | ATTTTATGAAATGTTGCACACAAAAAACAACATGTT [CACACA_site8408] | 8.95 ± 0.092
39 | TTGTATTCATATGGTTGTACATATTAAAAGTTCTAA [XGTACX_site7255] | 7.73 ± 0.31
40 | ACTTTAAAAAGATTCACACAAAATATATAAAAATAT [CACACA_site5334] | 7.75 ± 0.39
41 | AAAATTAAAAATAACACACACATATATATATTTATA [CACACA_site2776] | 7.66 ± 0.34
42 | ATTTTAATAAAATATGTACACACATACACCCATATA [CACACA_site8326] | 8.15 ± 0.34
43 | AACTCATAGGAGTGTGCACACAAAAAATTAAAAAAA [CACACA_site8996] | 9.52 ± 0.42
44 | ATATATCCAATATATATATATATATATATATATATA [CACACA_negctrl_site160] | 9.2 ± 0.67
45 | ATTTTACATATTTGCACACATATATTTAAATACATA [CACACA_site4627] | 9.85 ± 0.28
46 | TCCATATGCAAACTGGTGCACAAGTAGCTTTTATAT | 11.15 ± 0.028
47 | TTTGTTTTTTTGAGAGTGCAATATATATAAAAAGGG [GTGCAC_site9691] | 11.2 ± 0.64
48 | ATTTATTTGAAGAATTGTACTAAATTATATAGCGGT [XGTACX_site4998] | 7.94 ± 0.49

Row | Sequence | gcPBM binding intensity (ln)
49 | TAATAAAATATGTACGTGCACATAATTATACTAAAA | 10.3 ± 0.18
50 | TAGAACAAATAAAACACACACATATAAATATAGATG [CACACA_site7325] | 7.65 ± 0.73
51 | TTGTTGTGTATTATCGTGCACATAATATAAAAGATT | 11.11 ± 0.078
52 | TGTAATAATTATTGCACGCACACAAAAACCTATAGA [CACACA_site2932] | 10.8 ± 0.88
53 | TGTTATATGTTCAAATGTACAAATCATATACATGTT [XGTACX_site3192] | 7.5 ± 0.65
54 | AAAGAAATAAGGTGCACACATATACAGATATATATA [CACACA_site4399] | 10.3 ± 0.4
55 | TATATAATATATATAGTGCATAAGTTCAAAAGAATA [GTGCAC_site9805] | 9.95 ± 0.16
56 | CATATAATTTTATGGGTGCATTTTTTTGTAAGACCA | 10.1 ± 0.58
57 | CATCATCTTTTAAAGGTGCATAATAATATTGTTAAT | 11.4 ± 0.69
58 | ATCGTGTTAAATGTTGTGCACATATAAATTACAAAA [GTGCAC_site9822] | 10.605 ± 0.007
59 | AAAATATATACACAAACATGCATATAATAAATAAAT [TGCATGCA_site711] | 7.98 ± 0.83
60 | CATATTCCCCCCCACACACACACACGCATACATACC [CACACA_site7148] | 10.8 ± 0.33
61 | GTAATTTTTTTCTATACACACATATATATAATATAT [CACACA_site2655] | 8.12 ± 0.58
62 | ATGTATGCAAAAATGGTGCATATTAAATGTATAACA [GTGCAC_site9722] | 10.8 ± 0.49
63 | TTTTAATATATAGAGTAACAAATTTGTCTATTAATA [CACACA_negctrl_site1495] | 7.5 ± 0.58
64 | TATAACATTTTTTTCAAAATAGCTTTAGAAATAAAG [CACACA_negctrl_site718] | 7.37 ± 0.54
65 | ATAAAGGAATTTTATACACACAACATATATATATAT [CACACA_site2861] | 9.45 ± 0.6
66 | TATTTCTTTTGGTTGGTGCATAAAATAATACAATAT [GTGCAC_site9916] | 11.2 ± 0.59
67 | TTTTCTATTTAATTGGTGCACTGATATATACACATA [GTGCAC_site9533] | 11.3 ± 0.54
68 | CGTTGTAGGGAATGTAGTACAGTTATTATTTTATTA [XGTACX_site2429] | 7.88 ± 0.24
69 | TATTAAATATATATTACATGCAAAAAAAAAAAACAA [TGCATGCA_site705] | 7.97 ± 0.52
70 | AGAATTTTAGATTTAGCACACATTTTTTTTTTTTTT [CACACA_site4081] | 8.34 ± 0.45
71 | TCTTTTTTTTTTATTTGTACTTATTTTTTTCAAAAA [XGTACX_site3403] | 8.24 ± 0.51
72 | GGTATTTTCACATATAGTACACAAAAATAAAATAAA [XGTACX_site2139] | 8.48 ± 0.099

Row | Sequence | gcPBM binding intensity (ln)
73 | GTACATTATATATATACACACATACATAATAAAGAA [CACACA_site5528] | 8.12 ± 0.23
74 | AGGATATATAATTAAGTGCATTAATTCAAAATAAAA [GTGCAC_site9702] | 11.5 ± 0.54
75 | TTGCCCCAGGAGTTCACACACATAATAGATTGTCAC [CACACA_site726] | 7.79 ± 0.61
76 | ATAAAATACAAAGGGACACACATATGAGTCTACAAA [CACACA_site3092] | 7.54 ± 0.6
77 | TATTATATAATAAAAATTATTATTATTTGTATAAAT [CACACA_negctrl_site195] | 7.21 ± 0.42
78 | TACAATGAAAAAATAACATGCAATTATATTTCTCTT [TGCATGCA_site833] | 8.23 ± 0.74
79 | GTTCATAAATTAAACACACACACACCCCTGGATACC [CACACA_site3331] | 9.115 ± 0.021
80 | AATAAAATAAATATATGTACATATATATAACCATTA [XGTACX_site5549] | 7.59 ± 0.38
81 | TTTTTTTTGTATTAATGTACATATAACTTTTTTTTT [XGTACX_site7903] | 7.7 ± 0.49
82 | TTTTTAATATATTAGGTGCACAATAATACACTTTAT | 11.51 ± 0.064
83 | TATGGTTTTAAAAAATGTACGCAAGTGCGTTAATTT [XGTACX_site3945] | 11.2 ± 0.93
84 | GTGTGCAAAAATTGTTGTACATTATATATAAAAAAA [XGTACX_site3246] | 9.41 ± 0.34
85 | TTTTCTTTTTTTTTTGTGCACATAATATATAATTAT | 10.8 ± 0.14
86 | ATAATTATTCTTATGGTGCACTGAATATACATGTTG [GTGCAC_site9760] | 11.1 ± 0.47
87 | ATATATATTTTTTAAACACACACATAAATATTTGTG [CACACA_site8936] | 7.97 ± 0.38
88 | TCAAAAATTTATATAGTGCAATATATATATAATGTA | 10.6 ± 0.72
89 | TATATATATTTATGCACACAAAATATATTATATAAT [CACACA_site5955] | 9.86 ± 0.38
90 | GTTTATTTATTTTATGTGCACATATAACAAAAAAAA | 10.36 ± 0.028
91 | TTATATTTGATAGTTTGTACATATAATTATTATCAT [XGTACX_site5676] | 7.86 ± 0.42
92 | ATTATGTACAAAATGGTGCAATATTATACATATATA [GTGCAC_site9468] | 11.1 ± 0.49
93 | TGAACAGACAAATACACACACTCAAAAAAAAAAAAG [CACACA_site7287] | 7.68 ± 0.45
94 | TAAAAAATTTTCGCGTGTACGCAAGAAAAAAAAAAT [XGTACX_site3058] | 8.04 ± 0.72
95 | ATTTTCTTTTCCATAGTGCAATATAATTATCCATCA [GTGCAC_site9547] | 11.3 ± 0.39
96 | AAATATAATATATGCACACATACATACAGATATATA [CACACA_site4235] | 9.22

Source: the supplement of paper PMC11417369
